Compounds with a hit are over-represented: about 2.4% of the library has one in this group of screens.
D2 ag-1: agonists of human D2 dopamine receptor; activation, % at 2 µM; hit rate 0.53% among 340,000; HEK293 T-REx D2 cells, calcium flux agonist mode;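 active means activation over 3 SD above normal in the single-dose calcium agonist read, cut at about 30% in these data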
Target sequence (P14416 whole entry, looked up): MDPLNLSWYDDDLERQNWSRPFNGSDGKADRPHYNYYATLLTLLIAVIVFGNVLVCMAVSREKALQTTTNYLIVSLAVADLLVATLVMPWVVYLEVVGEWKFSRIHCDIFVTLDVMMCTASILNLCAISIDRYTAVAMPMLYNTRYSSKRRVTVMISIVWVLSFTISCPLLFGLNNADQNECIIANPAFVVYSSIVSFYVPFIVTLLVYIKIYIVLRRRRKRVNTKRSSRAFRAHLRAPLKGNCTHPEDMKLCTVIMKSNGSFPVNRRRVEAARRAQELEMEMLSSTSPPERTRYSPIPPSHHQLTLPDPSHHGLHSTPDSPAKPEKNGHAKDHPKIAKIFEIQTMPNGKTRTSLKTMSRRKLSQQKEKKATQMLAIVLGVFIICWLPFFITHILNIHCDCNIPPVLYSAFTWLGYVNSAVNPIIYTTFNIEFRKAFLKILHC
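In this primary screen, compounds producing a positive calcium signal within 180 s of addition to tetracycline-induced, force-coupled HEK293 Trex D2 cells are flagged; cells are dye-loaded with a no-wash calcium kit beforehand.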
D2 antag: D2 dopamine receptor (human) antagonism; HEK293 TREx D2 cells, calcium flux, dopamine EC80; hit rate 2% among 340,000; inhibition, % at 10 µM; P14416; in the data active means inhibition above about 30%; inactive means below that, where a call was filed
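Calcium flux kinetic readout in an inducible HEK293 TREx D2 line plated overnight at 30 C. After 180 s compound exposure, an EC80 dopamine challenge follows with another 180 s kinetic read to detect antagonism.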
D2 ag-2: activates the human D2 dopamine receptor; AID 624465; activation, % (test concentration not listed); hit rate 0.084% among 360,000; DiscoveRx PathHunter D2 beta-arrestin, luminescence, 90 min; 100% = 57 uM dopamine signal; P14416; in the data active means activation above about 40%
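Agonist mode: compounds alone added to overnight-plated D2 PathHunter cells for 90 min at 37 C, with 57 uM final dopamine (EC100) defining full response. Beta-arrestin recruitment detected by chemiluminescent reagent, read after 1 h at ambient temperature.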
D2 PAM-1: human D2 receptor positive allosteric modulation; P14416; DiscoveRx D2 beta-arrestin cells, luminescence, 90 min; 100% = 57 uM dopamine signal; potentiation, % (test concentration not listed); hit rate 0.23% among 360,000; in the data active means potentiation above about 50%
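PathHunter D2 cells, attached overnight at 37 deg C, received compound in DMSO plus dopamine at EC20 (50 nM final) for 90 min at 37 deg C. Beta-arrestin recruitment was read as luminescence after 1 h with detection reagent at ambient temperature.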
D2 PAM-2: positively modulates the human D2 dopamine receptor allosterically; P14416; HEK293 T-REx D2, calcium flux, EC20 dopamine potentiation; potentiation, % at 10 µM; hit rate 0.34% among 340,000; AID 485347;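 active means potentiation over 3 SD above the plate norm, cut at about 30% in these data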
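Potentiation of an EC20 dopamine calcium response measured kinetically over 180 s, after a preceding 180 s compound-only read flagging agonists. Cells: inducible Hek293 Trex D2 line, 4000/well, cultured overnight at 30 C before dye loading.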
Hits are given with their value; . = inactive; / = no result shown.

SMILES	D2 ag-1	D2 antag	D2 ag-2	D2 PAM-1	D2 PAM-2
O=C(CS(=O)c1ccc(C(F)(F)F)cc1[N+](=O)[O-])Oc1ccccc1 (configuration not stated)	.	.	.	.	32.9
Cc1ccc(C(=O)Nc2nc(C(N)Cc3ccc(C(F)(F)F)cc3)cs2)cc1 (configuration not stated)	/	/	.	.	/
COc1ccc(NC(=O)CCc2nnc3n(Cc4ccccc4Cl)c(=O)c4ccccc4n23)cc1	.	/	/	/	.
C=CCSc1nc2sc(C)c(C)c2c(=O)n1CC=C	.	.	.	.	.
Cc1ccc2c(CN3CCN(C(=O)c4ccc(Br)cc4)CC3)cc(=O)oc2c1	.	/	/	/	/
COc1cccc(N2CCN(C3OC(=O)c4ccccc43)CC2)c1 (configuration not stated)	.	30	.	.	.
CCCCN(C)c1c(C)nc2ccc(C(=O)N(C)Cc3ccco3)cn12	/	/	.	.	/
COc1ccc2oc(C)c(C(=O)NN)c2c1	.	.	.	.	.
CCc1ccc(-c2cc(C)no2)cc1S(=O)(=O)NCCCN1CCN(c2ccccc2)CC1	72	51	.	.	.
CS(=O)(=O)c1ccc(Cl)c(S(=O)(=O)NCc2ccccc2)c1	.	35.0	.	.	.
COCC1CCN(C(=O)c2cc(COc3ccc(OC)c4ccccc34)on2)C1 (configuration not stated)	/	/	.	.	/
CCN1CCCC1CNC(=O)c1ccccc1Cl (configuration not stated)	/	/	.	.	/
Cc1cc(NC(=O)c2ccc(Cn3cc([N+](=O)[O-])cn3)o2)no1	/	/	.	.	/
CCC(OC(=O)c1ccco1)C(=O)NCc1ccc(C)cc1 (configuration not stated)	.	66	.	.	.
Cc1ccc(C2CC2/C(=N/O)c2ccc(F)cc2)cc1 (configuration not stated)	.	33.6	.	.	.
O=C(Cn1cc(S(=O)(=O)c2ccccc2)c(=O)c2cc(Cl)ccc21)Nc1ccc2c(c1)OCO2	.	/	/	/	.
O=C(NCc1ccc2c(c1)CCO2)Nc1cccc(C(F)(F)F)c1	.	40	.	.	.
c1ccc(COc2ccc(OCCCCN3CCCC3)cc2)cc1	.	.	.	.	.
O=C(NCCc1cccc(F)c1)C1CCC(=O)N(C2CCCCCC2)C1 (configuration not stated)	.	34	.	.	.
N#Cc1c(-c2ccco2)nc(SCc2ccc(F)cc2)[nH]c1=O	.	.	.	.	.
O=c1c2cc(NC(=S)NCCCN3CCC(Cc4ccccc4)CC3)ccc2nc2n1CCCCC2	.	51.8	.	.	.
O=C(CSc1nnc(C2CC2)n1Cc1ccccc1)N1CCN(S(=O)(=O)c2ccccc2)CC1	.	.	.	.	.
OC(C#CCN1CCCCCC1)(c1ccccc1)c1cccnc1 (configuration not stated)	.	58.3	.	.	.
Cc1ccc(S(=O)(=O)N/N=C\c2cccnc2)cc1	.	35	.	.	.
Cc1oc(-c2ccccc2F)nc1CSCC(=O)NCc1ccc2c(c1)OCO2	.	.	.	.	33
SMILES	D2 ag-1	D2 antag	D2 ag-2	D2 PAM-1	D2 PAM-2
O=C1N=C(N2CCOCC2)S/C1=C\c1cccs1	.	.	.	.	.
CN(C)C(=O)c1cc(C(=O)Cc2ccccc2)c[nH]1	.	37	.	.	.
COc1ccc(CC(=O)NNC(=O)c2ccc(NC(C)=O)cc2)cc1	.	.	.	.	.
Cc1ccc(C2CC(c3ccc(Br)cc3)=NN2C(=O)CSC2=NN3CCCC(=O)N=C3S2)cc1 (configuration not stated)	.	.	.	.	33.0
CSc1ccc(CNC(=O)Cn2nc(N3CCN(c4ccccc4)CC3)ccc2=O)cc1	.	/	/	/	.
CCOc1ccc(OCC)c(NC(=O)CSc2nnnn2CC)c1	.	.	.	.	32
COC(=O)CC1Oc2ccc(Cl)cc2-n2cc(-c3ccc(C)cc3)nc21 (configuration not stated)	.	/	/	/	.
